Screening data: PubChem BioAssay, National Center for Advancing Translational Sciences (NCATS)
Sm TGR inh: qHTS Assay for the Inhibitors of Schistosoma Mansoni Peroxiredoxins. 3% of 360,000 active. purified TGR, DTNB reduction, TNB absorbance 405 nm. Schistosoma mansoni thioredoxin glutathione reductase (TGR), Q962Y6. AID 485364, 2010. Potency, µM (titrated, usually from 114 µM), without a hit: top-dose activity change, negative = inhibition, most hits filed as inhibitors; note: nearly all actives have a fitted effect of over 60% in size
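Kinetic colorimetric format: TGR-catalysed, NADPH-driven DTNB reduction monitored via TNB absorbance. Enzyme dispensed at 20 nM; compound exposure 15 min at room temperature before reaction start.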
AmpC no deterg: qHTS Inhibitors of AmpC Beta-Lactamase (assay without detergent). Potency, µM (top dose mostly 57.1 µM), without a hit: top-dose activity change, negative = inhibition, usual class: inhibitors. P00811. 0.52% of 330,000 active. AID 485341, 2010. AmpC nitrocefin hydrolysis, absorbance 480 nm, 0.0001% Triton;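 note: plate controls were no compound for no effect and no enzyme for full effect; nearly all actives have a fitted effect of over 20% in size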
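AmpC (5.3 nM in the dispensed reagent) in 20 mM phosphate pH 7.0 with 0.01% (detergent screen) or 0.0001% Triton X-100 was preincubated with compounds for 15 min at room temperature. Nitrocefin was then added from an 800 uM solution, and hydrolysis was followed at 480 nm.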
Giardia FBPA inh: qHTS Assay for Inhibitors of Fructose-1,6-bisphosphate Aldolase from Giardia Lamblia; A8B2U2; purified Giardia FBPA; Potency, µM (highest dose often 59.6 µM), for inactives: top-dose activity, negative = inhibition, usual class: inhibitors; 0.71% of 290,000 active; note: nearly all actives have a fitted effect of over 55% in size
Target sequence (A8B2U2 whole entry, looked up): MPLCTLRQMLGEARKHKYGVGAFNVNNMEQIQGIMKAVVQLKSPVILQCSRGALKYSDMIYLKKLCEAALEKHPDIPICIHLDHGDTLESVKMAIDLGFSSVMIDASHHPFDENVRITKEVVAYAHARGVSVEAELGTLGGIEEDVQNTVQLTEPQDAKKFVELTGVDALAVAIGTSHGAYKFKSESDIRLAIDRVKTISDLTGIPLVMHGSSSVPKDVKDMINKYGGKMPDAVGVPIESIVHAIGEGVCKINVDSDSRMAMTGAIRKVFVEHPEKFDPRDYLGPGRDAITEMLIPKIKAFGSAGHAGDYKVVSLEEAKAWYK
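Giardia FBPA (40 nM reagent) was preincubated 10 min at RT with compound (up to 57.5 uM final), then substrate plus GAPDH/TPI/NAD/arsenate coupling system with diaphorase/resazurin was added; resorufin fluorescence (525/598 nm) was read after 20 min.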
AmpC inh detg: qHTS Inhibitors of AmpC Beta-Lactamase (assay with detergent); 0.041% of 370,000 active; AmpC hydrolysis of nitrocefin, absorbance 480 nm, 0.01% Triton; Potency, µM (titrated, usually from 114 µM), for the others: at the top dose activity change, negative = inhibition, hits mostly inhibitors; AID 485294, 2010;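 note: 0% = no-compound wells and -100% = no-enzyme wells; nearly all actives have a fitted effect of over 25% in size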
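20 mM phosphate pH 7.0 + 0.01% (detergent screen) or 0.0001% Triton X-100; 5.3 nM AmpC reagent; cpd preinc 15 min RT; nitrocefin (800 uM stock) to start; A480 q20 s × 4 min; Activity was normalised to no-enzyme and no-compound control wells.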
Starred values were filed as active, the others as inactive; ? = inconclusive; . = no result shown; [ ] = dose if it differs, or a comment. Hits are enriched below; roughly 3.6% of the tested compounds scored in any of these assays. Calls come from the whole dose curve; as a rule, active = well fitted curve in the direction sought with a large enough effect; inconclusive = small, poorly fitted or top-dose-only effect, or another doubt; inactive = no such curve, though single readings can be large; an effect the other way counts as inactive or inconclusive. Unless noted, % is set by controls: 0 for no effect and ±100 for the full control effect; potency is the fitted concentration of half-maximal effect.

SMILES | Sm TGR inh | AmpC no deterg | Giardia FBPA inh | AmpC inh detg
N#CCC(=O)Nc1ccc(C(=O)OCC(=O)Nc2cccc(C(F)(F)F)c2)cc1 | -9% | 16µM* | -1% | ?
COc1cc(C(=O)NC(=S)Nc2ccccc2N2CCOCC2)cc(OC)c1OC | 25µM* | 16µM* | . | -3%
COc1cccc(CNC(=O)CN2CCC(c3nc4ccc(C)cc4[nH]3)CC2)c1 | . | 20% | -1% | -2%
O=C(N[C@@H](Cc1ccccc1)C(=O)N1CCN(S(=O)(=O)c2ccc(F)cc2)CC1)c1ccco1 | 0% | 24% | . | ?
COc1ccc(C)cc1NC(=O)CSc1nc(=O)n(Cc2ccco2)c2c1CCC2 | 35µM* | . | . | 0%
Cc1ccc(-n2cccc2/C=C2\C(=N)N3N=C(C(C)C)SC3=NC2=O)cc1 | 7% | 16µM* | 1% | ?
Cc1ccc(-c2cc(C(=O)N3CCOCC3)c3ccccc3n2)o1 | . | -2% | . | .
Cc1ccc2nc(/C(C#N)=C/c3ccc(-c4ccc(F)cc4F)o3)[nH]c2c1 | 2% | . | . | -5%
Cc1ccc(NCc2cccn2-c2nnc(N3CCCCCC3)s2)cc1 | 6% | . | . | -1%
Oc1ccc(N=Cc2ccc(O)c(O)c2)cc1 | 22µM* | -49% | 1.6µM* | -14%
CC1=C(C(=O)Nc2ccccc2)C(c2ccccn2)n2ncnc2N1 (stereo not given) | -6% | . | 5% | -2%
Cc1ccc(-c2cc(C(=O)N3CCN(c4ncccn4)CC3)c3cc(Br)ccc3n2)o1 | 7.1µM* | 68% | -28% | -14%
O=C(CSc1n[nH]c(-c2ccncc2)n1)c1cccc([N+](=O)[O-])c1 | -9% | -35% | -7% | 1%
CC[n+]1c(/C=C/C=C/N(C(C)=O)c2ccccc2)sc2ccccc21 | 40µM* | 15% | -27% | -15%
CCN(CC)C(=O)CSc1nnc(-c2ccco2)n1N | 14% | -16% | 3% | -5%
CCN1CCN(C(=O)CS(=O)(=O)Cc2nc(-c3ccccc3C)oc2C)CC1 | -20% | 30% | 4% | -6%
COCC(=O)Nc1ccc2c(c1)OCC(=O)N2Cc1ccc(C)cc1 | -8% | -3% | 16% | -26%
C=C1C(=O)O[C@H]2[C@H]1[C@@H](O)CC(=C)[C@@H]1CC(=O)[C@@H](C)[C@H]21 | 22µM* | -17% | -4% | ?
CCN1CCOC(CC(=O)Nc2ccc([N+](=O)[O-])cc2)C1=O (stereo not given) | 20µM* | -16% | -1% | 8%
O=C(CCl)Nc1ccc2c(c1)OCO2 | 16µM* | -23% | -5% | -6%
COc1ccc(CCC(=O)NC2CCC(C)CC2)cc1 (stereo not given) | -16% | 2% | -2% | -7%
COc1ccccc1N1CCN(c2ccc(=O)n(CC(=O)NCc3ccc(F)cc3)n2)CC1 | -9% | . | . | -12%
O=C(COC(=O)c1cc(-c2ccc(Cl)s2)nc2ccccc12)NCc1ccco1 | 7.9µM* | 128% | -9% | -2%
CC(C)(C)NC(=O)CN(Cc1ccccc1)S(=O)(=O)c1ccccc1 | -4% | 12% | 0% | -10%
C[N+](C)(C)c1ccc(/C=N/Nc2nc(Cl)c(C#N)c(Cl)c2Cl)cc1 | 45µM* | -4% | -5% | ?
Cc1ccc(C2C3=C(CCCC3=O)N=C3c4ccccc4C(=O)C32)cc1 (stereo not given) | -21% | 18µM* | -22% | -3%
Cc1nn(CCO)c2nc(-c3cccs3)cc(C(F)(F)F)c12 | 25µM* | 70% | 0% | 0%
COc1cc(/C=N/NC(=O)c2ccccc2)ccc1O | -5% | -29% | -2% | -3%
